Reference: PubChem BioAssay (Tox21)
Inconclusive results are not listed. A structure can be active in one record and inactive in another. Active and inactive are the calls of the source. Unless noted, calls come from the whole dose curve; as a rule, active = well fitted curve in the direction sought with a large enough effect in the repeat runs; inconclusive = weak or mixed curves; inactive = no such curve, though single readings can be large; an effect the other way counts as inactive or inconclusive.

What was measured:
[1] = qHTS assay to identify small molecule antagonists of the thyroid receptor (TR) signaling pathway (AID 743065); note: series mostly up to about 70 µM; nearly all actives have a fitted effect of over 55% in size
Summary of the method: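 GH3.TRE-Luc rat pituitary cells (two TREs driving luciferase) were dosed with compound, then stimulated with 1 nM T3 (final) for 23.5 h at 37 C. ONE-Glo luminescence was the read-out, with CellTiter-Fluor fluorescence as the cytotoxicity counter-screen.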

[2] = test system: thyroid hormone receptor (rat, GH3 cells); assay: qHTS assay to identify small molecule agonists of the thyroid receptor (TR) signaling pathway (AID 743066; calls by dose curve)
[3] = target: Estrogen receptor (Homo sapiens) (UniProt P03372); assay: qHTS assay to identify small molecule antagonists of the estrogen receptor alpha (ER-alpha) signaling pathway (AID 743069; active = well fitted curve in the direction sought with a large enough effect in the signal ratio in the repeat runs, not every such curve was filed as active; the % refers to the signal ratio)
Estrogen receptor (Homo sapiens), sequence (P03372 whole entry, looked up): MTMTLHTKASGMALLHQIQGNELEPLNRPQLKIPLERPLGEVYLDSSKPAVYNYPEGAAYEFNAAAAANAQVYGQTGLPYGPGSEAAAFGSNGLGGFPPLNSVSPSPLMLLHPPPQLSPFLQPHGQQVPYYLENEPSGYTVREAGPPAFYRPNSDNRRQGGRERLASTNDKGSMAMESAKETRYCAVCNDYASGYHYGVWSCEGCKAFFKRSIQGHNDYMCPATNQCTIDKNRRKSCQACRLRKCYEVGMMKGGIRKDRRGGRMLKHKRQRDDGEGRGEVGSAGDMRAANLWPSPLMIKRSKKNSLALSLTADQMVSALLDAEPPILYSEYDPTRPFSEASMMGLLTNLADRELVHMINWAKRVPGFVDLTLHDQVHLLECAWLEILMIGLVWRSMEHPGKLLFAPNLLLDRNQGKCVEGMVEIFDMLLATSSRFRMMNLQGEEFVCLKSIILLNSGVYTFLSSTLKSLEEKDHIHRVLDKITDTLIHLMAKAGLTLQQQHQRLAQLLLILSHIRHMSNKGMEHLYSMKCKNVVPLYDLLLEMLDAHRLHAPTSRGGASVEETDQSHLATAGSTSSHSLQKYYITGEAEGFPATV
Summary of the method: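 Beta-lactamase FRET fluorescence is read after 2 hr at room temperature with LiveBLAzer B/G substrate. Before that, ER-alpha-bla HEK293 cells sit 4 hr after plating, then receive compound plus 17beta-estradiol and incubate 18 hr at 37C.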

[4] = qHTS assay to identify small molecule antagonists of the estrogen receptor alpha (ER-alpha) signaling pathway - cell viability counter screen (AID 743074; calls by dose curve;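 note: HEK293 cells carrying ER-alpha-UAS-bla reporter stimulated with 17beta-estradiol; nearly all actives have a fitted effect of over 45% in size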)
[5] = target: Estrogen receptor (Homo sapiens) (UniProt P03372); assay: qHTS assay to identify small molecule agonists of the estrogen receptor alpha (ER-alpha) signaling pathway (AID 743075; calls by dose curve;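 note: HEK293 GripTite cells with ER-alpha and UAS-driven beta-lactamase reporter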)
[6] = target: Estrogen receptor (Homo sapiens) (UniProt P03372); assay: qHTS assay to identify small molecule agonists of the estrogen receptor alpha (ER-alpha) signaling pathway using the BG1 cell line (AID 743079); note: nearly all actives have a fitted effect of over 20% in size; note: potency is the fitted concentration of half-maximal effect
[7] = qHTS assay to identify small molecule antagonists of the estrogen receptor alpha (ER-alpha) signaling pathway using the BG1 cell line (AID 743080; calls by dose curve;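 note: BG1 cells stimulated with 17beta-estradiol alongside compound; series mostly up to about 70 µM; nearly all actives have a fitted effect of over 25% in size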)
Summary of the method: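 Endogenous full-length ER-alpha in BG1-Luc-4E2 cells drives a stably integrated 4×ERE luciferase gene; compounds were tested against 17beta-estradiol over 21.5 h, with luminescence and multiplexed viability fluorescence recorded.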

[8] = qHTS assay to identify small molecule antagonists of the estrogen receptor alpha (ER-alpha) signaling pathway using the BG1 cell line - cell viability counter screen (AID 743081);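 note: compound given together with 17beta-estradiol as the ER stimulus; series mostly up to about 70 µM; nearly all actives have a fitted effect of over 45% in size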
[9] = target: Aromatase (Homo sapiens) (UniProt P11511); assay: qHTS assay to identify aromatase inhibitors (AID 743083); note: series mostly up to about 70 µM; nearly all actives have a fitted effect of over 55% in size
Aromatase (Homo sapiens), sequence (P11511 whole entry, looked up): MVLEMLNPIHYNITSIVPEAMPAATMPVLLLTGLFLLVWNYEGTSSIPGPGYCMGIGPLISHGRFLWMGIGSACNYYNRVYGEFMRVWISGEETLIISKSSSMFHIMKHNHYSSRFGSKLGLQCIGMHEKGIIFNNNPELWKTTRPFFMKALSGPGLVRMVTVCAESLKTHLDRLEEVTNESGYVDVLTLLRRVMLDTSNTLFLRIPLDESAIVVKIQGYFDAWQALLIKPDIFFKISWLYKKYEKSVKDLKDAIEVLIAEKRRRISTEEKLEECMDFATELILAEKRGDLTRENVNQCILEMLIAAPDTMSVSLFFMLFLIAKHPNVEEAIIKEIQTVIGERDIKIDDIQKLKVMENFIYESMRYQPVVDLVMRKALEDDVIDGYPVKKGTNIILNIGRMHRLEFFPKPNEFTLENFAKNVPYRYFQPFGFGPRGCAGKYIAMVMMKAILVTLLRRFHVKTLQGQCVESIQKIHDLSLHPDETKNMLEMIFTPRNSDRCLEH

[10] = qHTS assay to identify aromatase inhibitors - cell viability counter screen (AID 743084);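 note: cells stimulated with testosterone during compound exposure; nearly all actives have a fitted effect of over 55% in size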
[11] = target: Aryl hydrocarbon receptor (Homo sapiens) (UniProt P35869); assay: qHTS assay to identify small molecule that activate the aryl hydrocarbon receptor (AhR) signaling pathway (AID 743085);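 note: HG2L7.5c1 human HepG2 liver cells with stably integrated DRE-driven firefly reporter; series mostly up to about 70 µM; nearly all actives have a fitted effect of over 15% in size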
Aryl hydrocarbon receptor (Homo sapiens), sequence (P35869 whole entry, looked up): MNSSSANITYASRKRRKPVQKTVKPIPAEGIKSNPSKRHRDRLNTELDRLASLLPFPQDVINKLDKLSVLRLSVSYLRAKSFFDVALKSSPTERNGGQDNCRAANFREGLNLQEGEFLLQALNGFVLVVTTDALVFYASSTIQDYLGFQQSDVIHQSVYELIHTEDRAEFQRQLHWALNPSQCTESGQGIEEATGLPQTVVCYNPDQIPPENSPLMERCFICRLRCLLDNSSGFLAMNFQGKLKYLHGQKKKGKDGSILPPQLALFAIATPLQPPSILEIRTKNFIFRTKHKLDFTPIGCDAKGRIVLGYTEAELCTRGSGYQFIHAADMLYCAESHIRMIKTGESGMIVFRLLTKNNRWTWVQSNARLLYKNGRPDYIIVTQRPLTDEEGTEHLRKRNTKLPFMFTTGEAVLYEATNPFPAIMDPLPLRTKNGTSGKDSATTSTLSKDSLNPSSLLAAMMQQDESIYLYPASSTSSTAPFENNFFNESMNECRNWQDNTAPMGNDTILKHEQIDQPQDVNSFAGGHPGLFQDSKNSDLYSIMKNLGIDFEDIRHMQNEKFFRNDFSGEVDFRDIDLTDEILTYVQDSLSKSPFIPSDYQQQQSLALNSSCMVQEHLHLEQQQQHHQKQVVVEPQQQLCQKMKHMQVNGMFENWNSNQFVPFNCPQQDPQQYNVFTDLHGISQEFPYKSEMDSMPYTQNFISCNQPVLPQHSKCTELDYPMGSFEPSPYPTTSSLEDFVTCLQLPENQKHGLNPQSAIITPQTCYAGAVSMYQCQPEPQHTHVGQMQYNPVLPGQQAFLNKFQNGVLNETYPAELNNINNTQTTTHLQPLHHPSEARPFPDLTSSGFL
Summary of the method: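 Measured in HG2L7.5c1 cells: CellTiter-Fluor signal (30 min incubation, 37C) for viability, then luciferase luminescence (30 min, room temperature). Compound contact time was 24 h at 37C, following a 5 h pre-incubation.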

[12] = qHTS assay to identify small molecule that activate the aryl hydrocarbon receptor (AhR) signaling pathway - cell viability counter screen (AID 743086);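 note: HepG2 liver cells carrying the AhR DRE luciferase reporter; series mostly up to about 70 µM; nearly all actives have a fitted effect of over 45% in size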
Summary of the method: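 HepG2-AhR-luc (HG2L7.5c1) cells, 4000/well, treated 24 h at 37 C with compound; viability measured as CellTiter-Fluor fluorescence after 30 min in the same wells as the luciferase read.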

[13] = target: Peroxisome proliferator-activated receptor gamma (Homo sapiens) (UniProt P37231); assay: qHTS assay to identify small molecule agonists of the peroxisome proliferator-activated receptor gamma (PPARg) signaling pathway (AID 743094; active = well fitted activation curve with a large enough effect in the signal ratio in the repeat runs, not every such curve was filed as active; the % refers to the signal ratio)
Peroxisome proliferator-activated receptor gamma (Homo sapiens), sequence (P37231 whole entry, looked up): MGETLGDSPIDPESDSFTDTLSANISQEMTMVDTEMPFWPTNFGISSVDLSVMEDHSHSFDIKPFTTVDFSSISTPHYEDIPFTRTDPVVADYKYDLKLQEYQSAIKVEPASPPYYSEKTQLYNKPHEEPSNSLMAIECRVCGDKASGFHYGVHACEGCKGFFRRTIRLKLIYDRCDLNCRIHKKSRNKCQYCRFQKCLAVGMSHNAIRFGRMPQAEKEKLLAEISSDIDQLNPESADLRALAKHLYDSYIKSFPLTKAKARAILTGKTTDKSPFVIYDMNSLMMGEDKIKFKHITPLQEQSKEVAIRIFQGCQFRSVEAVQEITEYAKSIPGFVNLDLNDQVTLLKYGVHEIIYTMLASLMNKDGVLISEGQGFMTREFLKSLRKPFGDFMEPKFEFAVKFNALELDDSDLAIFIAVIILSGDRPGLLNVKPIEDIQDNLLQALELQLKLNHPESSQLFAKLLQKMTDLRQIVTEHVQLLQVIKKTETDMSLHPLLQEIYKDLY
Summary of the method: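 Cells from the PPARg UAS-bla HEK293H line are plated and incubated 5 h at 37C. Compounds in DMSO are pinned in and left 17 h at 37C. LiveBLAzer B/G substrate is then added for 1 h at room temperature before fluorescence is measured.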

[14] = qHTS assay for small molecule agonists of the antioxidant response element (ARE) signaling pathway (AID 743202; active = well fitted activation curve with a large enough effect in the signal ratio in the repeat runs, not every such curve was filed as active; the % refers to the signal ratio)
Summary of the method: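 HepG2 ARE-bla reporter line, 2,000 cells/well; 5 h preincubation 37 C/5% CO2; compound (DMSO) 16 h 37 C; B/G FRET substrate 2 h RT; fluorescence intensity.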

[15] = qHTS assay for small molecule agonists of the antioxidant response element (ARE) signaling pathway - cell viability counter screen (AID 743203; calls by dose curve; note: nearly all actives have a fitted effect of over 55% in size)
Summary of the method: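 Cytotoxicity was tested in parallel with the ARE reporter screen. ARE-bla HepG2 cells were exposed to compounds for 16 hrs, and viability was taken from CellTiter-Glo luminescence.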

[16] = qHTS assay for small molecule activators of the heat shock response signaling pathway - cell viability counter screen (AID 743209); note: nearly all actives have a fitted effect of over 50% in size
Summary of the method: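 Cytotoxicity counter screen run in parallel with the HSE beta-lactamase reporter, using the same wells. HeLa HSE-bla cells received compound for 5 h at 37 C; ATP-based CellTiter-Glo luminescence was measured after 30 min at room temperature.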

[17] = qHTS assay for small molecule activators of the heat shock response signaling pathway (AID 743210; active = well fitted activation curve with a large enough effect in the signal ratio in the repeat runs, with a control signal flat, not every such curve was filed as active; the % refers to the signal ratio;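 note: HeLa cells with beta-lactamase reporter driven by heat shock elements; series mostly up to about 63 µM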)
Summary of the method: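 Beta-lactamase reporter read-out: FRET substrate fluorescence after 2.5 h at RT, following 5 h compound treatment at 37 C of HeLa cells carrying HSE-driven bla reporter; quantitative HTS format.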

[18] = qHTS assay to identify small molecule agonists of the peroxisome proliferator-activated receptor delta (PPARd) signaling pathway - cell viability counter screen (AID 743211); note: nearly all actives have a fitted effect of over 55% in size
Summary of the method: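 Following 5 h plating at 37 C and 5% CO2, PPARd UAS-bla HEK293H cells took up test compounds for 17 h. Viability was quantified by luminescence 30 min after CellTiter-Glo addition at room temperature.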

[19] = target: Peroxisome proliferator-activated receptor gamma (Homo sapiens) (UniProt P37231); assay: qHTS assay to identify small molecule antagonists of the peroxisome proliferator-activated receptor gamma (PPARg) signaling pathway (AID 743191; calls by dose curve; note: series mostly up to about 63 µM; nearly all actives have a fitted effect of over 30% in size)
Summary of the method: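 GeneBLAzer PPARg UAS-bla HEK293H cells, 5 h post-plating, exposed to compounds 17 h at 37C. LiveBLAzer B/G FRET substrate added for 1 h at room temperature; beta-lactamase reporter read by fluorescence intensity.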

[20] = qHTS assay to identify small molecule antagonists of the peroxisome proliferator-activated receptor gamma (PPARg) signaling pathway - cell viability counter screen (AID 743194); note: nearly all actives have a fitted effect of over 55% in size
Summary of the method: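 Cytotoxicity counter screen in PPARg-bla HEK293H cells, same wells as reporter assay. Compounds plus 50 nM rosiglitazone (final) for 17 h at 37 C, then viability read by CellTiter-Glo luminescence.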
% is set by controls: 0 for no effect and ±100 for the full control effect.

CC/C=C/CCCCCCCCCCOC(C)=O
inactive: Potency [1] | Potency [2] | outcome [3] | Potency [4] | Potency [5] | Potency [6] | Potency [7] | outcome [8] | Potency [9] | outcome [10] | Potency [11] | outcome [12] | outcome [13] | Potency [14] | outcome [15] | Potency [16] | outcome [17] | outcome [18]

Cc1ccc2cccnc2c1
inactive: Potency [1] | Potency [2] | outcome [3] | Potency [4] | Potency [5] | Potency [6] | Potency [7] | outcome [8] | Potency [9] | outcome [10] | Potency [11] | outcome [12] | outcome [13] | outcome [19] | outcome [20] | Potency [14] | outcome [15] | Potency [16] | outcome [17] | outcome [18]

CC(=O)OC/C=C(/C)CCC=C(C)C
inactive: Potency [1] | Potency [2] | outcome [3] | Potency [4] | Potency [5] | Potency [6] | Potency [7] | outcome [8] | Potency [9] | outcome [10] | Potency [11] | outcome [13] | outcome [19] | outcome [20] | Potency [14] | outcome [15] | outcome [17] | outcome [18]

O=C1c2ccccc2C(=O)N1CO
inactive: Potency [1] | Potency [2] | outcome [3] | Potency [4] | Potency [5] | Potency [6] | Potency [7] | outcome [8] | Potency [9] | outcome [10] | Potency [11] | outcome [13] | outcome [19] | outcome [20] | Potency [14] | outcome [15] | Potency [16] | outcome [17] | outcome [18]

O=C(OOC(=O)c1ccccc1)c1ccccc1
inactive: Potency [1] | Potency [2] | outcome [3] | Potency [4] | Potency [5] | Potency [6] | Potency [7] | outcome [8] | Potency [9] | outcome [10] | Potency [11] | outcome [12] | outcome [13] | outcome [20] | Potency [14] | outcome [15] | outcome [17]

COC(=O)c1ccc(C(=O)O)cc1
inactive: Potency [1] | Potency [2] | outcome [3] | Potency [4] | Potency [5] | Potency [6] | Potency [7] | outcome [8] | Potency [9] | outcome [10] | Potency [11] | outcome [12] | outcome [13] | outcome [19] | outcome [20] | Potency [14] | outcome [15] | Potency [16] | outcome [17] | outcome [18]

C[C@@H](CN1CC(=O)NC(=O)C1)N1CC(=O)NC(=O)C1
inactive: Potency [1] | Potency [2] | outcome [3] | Potency [4] | Potency [5] | Potency [6] | Potency [7] | outcome [8] | Potency [9] | outcome [10] | Potency [11] | outcome [12] | outcome [13] | outcome [19] | outcome [20] | outcome [15] | Potency [16] | outcome [17] | outcome [18]

C=CCCCCCCCCOC(C)=O
inactive: Potency [1] | Potency [2] | outcome [3] | Potency [4] | Potency [5] | Potency [6] | Potency [7] | outcome [8] | Potency [9] | outcome [10] | Potency [11] | outcome [13] | outcome [20] | Potency [14] | outcome [15] | Potency [16] | outcome [17]

CCNC(=O)C(C)OC(=O)Nc1ccccc1 (centres undefined)
inactive: Potency [1] | Potency [2] | outcome [3] | Potency [4] | Potency [5] | Potency [6] | outcome [8] | Potency [9] | outcome [10] | outcome [13] | outcome [19] | Potency [14] | outcome [15] | Potency [16] | outcome [18]

O=S(=O)(O)CC(O)CCl (centres undefined)
inactive: Potency [1] | Potency [2] | outcome [3] | Potency [4] | Potency [5] | Potency [6] | outcome [8] | Potency [9] | outcome [10] | Potency [11] | outcome [12] | outcome [13] | outcome [19] | outcome [20] | Potency [14] | outcome [15] | Potency [16] | outcome [17] | outcome [18]

Nc1cc(S(=O)(=O)O)ccc1O
inactive: Potency [1] | Potency [2] | outcome [3] | Potency [4] | Potency [5] | Potency [6] | outcome [8] | Potency [9] | outcome [10] | Potency [11] | outcome [12] | outcome [13] | outcome [19] | outcome [20] | Potency [14] | outcome [15] | Potency [16] | outcome [17] | outcome [18]

CC1=C(O)C(=O)CO1
inactive: Potency [1] | Potency [2] | outcome [3] | Potency [4] | Potency [5] | Potency [6] | Potency [7] | outcome [8] | Potency [9] | outcome [10] | Potency [11] | outcome [19] | outcome [20] | outcome [15] | Potency [16] | outcome [17] | outcome [18]

C[C@@H]1NC(=O)[C@@H](N)CNC(=O)[C@H](C2CCNC(N)=N2)NC(=O)/C(=C/NC(N)=O)NC(=O)[C@H](CNC(=O)C[C@@H](N)CCCN)NC1=O (some centres undefined)
inactive: Potency [1] | Potency [2] | outcome [3] | Potency [4] | Potency [5] | Potency [7] | outcome [8] | Potency [9] | outcome [10] | outcome [12] | ratio activity, negative = inhibition [19] 0.698% [at 0.55 µM] | activity change, negative = cytotoxicity [20] 14.8% [at 0.55 µM] | activation [14] 11.7% [at 0.756 µM] | viability change, negative = cytotoxic [15] 6.23% [at 0.756 µM] | activity change, negative = cytotoxicity [16] -24.2% [at 0.55 µM]
29.8 µM (active) and inactive: Potency [6]

CN(C)CCc1c[nH]c2ccc(CS(=O)(=O)N3CCCC3)cc12
inactive: Potency [1] | Potency [2] | outcome [3] | Potency [4] | Potency [5] | Potency [6] | outcome [8] | Potency [9] | outcome [10] | Potency [11] | outcome [12] | outcome [13] | outcome [20] | Potency [14] | outcome [15] | Potency [16] | outcome [18]

CCC(C)(C)C
inactive: Potency [1] | Potency [2] | outcome [3] | Potency [4] | Potency [5] | Potency [6] | Potency [7] | outcome [8] | Potency [9] | Potency [11] | outcome [12] | outcome [13] | outcome [20] | Potency [14] | outcome [15] | Potency [16] | outcome [17] | outcome [18]
